Sampled rows, rich in hits. Any-hit rate of the full collection: about 8.1%.
KB-3-1 cytotox = qHTS assay for MDR1-selective chemotherapeutics: Primary screen using the parental adenocarcinoma cell KB-3-1; KB-3-1 viability, CellTiter-Glo ATP luminescence, 72 h; Potency, µM (titrated, usually from 46.1 µM), hits mostly cytotoxic; actives 1.4% (n = 400,000); AID 1347075, 2019; note: % is set by controls: 0 for no effect and ±100 for the full control effect; nearly all actives have a fitted effect of over 60% in size
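72 h, 37 °C compound treatment of KB-3-1 parental cells; CellTiter-Glo added, 10 min, luminescence read. Data corrected against DMSO-only plates and normalized before curve fitting.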
SW480 rerep = A quantitative high throughput screen for small molecules that induce DNA re-replication in SW480 colon adenocarcinoma cells; SW480 DNA re-replication, Hoechst DNA content imaging, 48 h; Potency, µM (titrated, usually from 46.1 µM), for the others: top-dose re-replication activation, hits mostly activators; actives 1.8% (n = 340,000); AID 624297, 2012; note: % of control where 0% means no effect; nearly all actives have a fitted effect of over 55% in size
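250 cells/well; 23 nL cpd via pin tool; 48 hr, 37 C, 5% CO2; Hoechst 40 min; imager read of total nuclear intensity, ex 405/em 500-530 nm.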
KB-V1 MDR tox = qHTS assay for MDR1-selective chemotherapeutics: Primary screen using the drug-selected MDR subline cells KB-V1; KB-V1 MDR cells viability, CellTiter-Glo, 72 h; Potency, µM (titrated, usually from 46.1 µM), most hits filed as cytotoxic; actives 3.4% (n = 400,000); AID 1347076, 2019; note: % is set by controls: 0 for no effect and ±100 for the full control effect; nearly all actives have a fitted effect of over 60% in size
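Cytotoxicity toward P-gp-expressing KB-V1 cells was determined as loss of CellTiter-Glo luminescence after 72 h at 37 degrees C. Compounds were tested in quantitative HTS format across a concentration range, with curves fitted to normalized data.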
ELG1 DNA repair = qHTS screen for small molecules that inhibit ELG1-dependent DNA repair in human embryonic kidney (HEK293T) cells expressing luciferase-tagged ELG1. Potency, µM (series often up to 46.1 µM), for the others: at the highest dose activity change, negative = inhibition, usual class: inhibitors. AID 504467, 2011. actives 2.3% (n = 330,000). HEK293T ELG1-luciferase reporter, luminescence, 16 h; DNA damage induced by 5-fluorouridine; note: % is set by controls: 0 for no effect and ±100 for the full control effect; nearly all actives have a fitted effect of over 55% in size
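In this reporter screen, reduction of luminescence relative to DMSO vehicle indicated activity. Compounds and 5-fluorouridine were added together to 2,000 cells per well, incubated for 16 hr at 37 °C, then developed with ONE-Glo.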
MCF10A rerep = A quantitative high throughput screen for small molecules that induce DNA re-replication in MCF 10a normal breast cells. MCF 10A DNA re-replication, Hoechst nuclear intensity, 48 h. Potency, µM (series often up to 46.1 µM), without a hit: at the top dose activity, positive = re-replication, usual class: activators. actives 2.9% (n = 350,000); note: % of control where 0% means no effect; nearly all actives have a fitted effect of over 50% in size
An asterisk follows results filed as active; i = inactive; ? = inconclusive; nt = not tested or not shown. Calls come from the whole dose curve; as a rule, active = well fitted curve in the direction sought with a large enough effect; inconclusive = small, poorly fitted or top-dose-only effect, or another doubt; inactive = no such curve, though single readings can be large; an effect the other way counts as inactive or inconclusive. Potency is the fitted concentration of half-maximal effect.

SMILES | KB-3-1 cytotox | SW480 rerep | KB-V1 MDR tox | ELG1 DNA repair | MCF10A rerep
Cc1ccc2cc(C#N)c(NCc3ccccc3)nc2c1 | i | ? | i | 3% | 9.2µM*
Cc1ccc(C(=O)Nc2nnc(CC(=O)N/N=C/c3ccc(O)c(O)c3)s2)cc1 | i | -10% | i | ? | 27%
Cc1ccc(C2=NC(c3ccc(F)cc3)=Nc3ccc(C)cc3N2)cc1 | i | nt | i | nt | nt
CCc1c(C2(O)CCCCC2)[nH]c2ccc(C#N)cc12 | ? | 12% | i | nt | -35%
COc1ccc(/C=N/NC(=O)C(=O)N2CCCCCC2)cc1 | i | -16% | i | ? | 20%
COCCNC(=O)C1(C)CCCN(C(=O)c2ccc(OC)c(OC)c2)C1 (stereo not drawn) | i | nt | i | nt | nt
COc1ccccc1-c1cc(C(=O)N/N=C/c2ccc(C)s2)c2ccccc2n1 | ? | 2% | i | 7.3µM* | ?
Cc1ccc(NC(=O)CN2C(=O)NC3(CCCCCCC3)C2=O)cc1C | i | -5% | 23µM* | -1% | -1%
Cc1cccc(C2=NN(c3ccccc3)[C@@H](C(=O)N3CCOC3=O)[C@@H]2c2ccccc2)c1 | i | 16µM* | i | -12% | ?
COc1ccc(N(Cc2nnc3n2CCCCC3)C(=O)Nc2ccc(Cl)cc2)cc1Cl | i | nt | ? | nt | nt
CN1/C(=C\C(=O)C(F)F)C(C)(C)c2ccccc21 | i | 1% | i | -2% | -12%
CCOC(=O)c1oc2ccc(S(=O)(=O)N3CCC(C)CC3)cc2c1C | i | 1% | 16µM* | -27% | 16%
C#CCN(C[C@@H]1[C@@H](OC(=O)NCc2ccco2)[C@@H](OC(=O)NCc2ccco2)Cn2c(=O)ccc(=O)n21)S(=O)(=O)c1ccc(C)cc1 | 16µM* | nt | i | nt | nt
CN(C)C(=O)N1CCC(C(=O)NC2CCCCCCC2)CC1 | i | 8.2µM* | i | 4% | ?
O=C(O)CCCCCN1C(=O)c2ccc(C(=O)O)cc2C1=O | i | -25% | i | 5% | 15µM*
O=S1(=O)C[C@@H](N2CCC(Cc3ccccc3)CC2)[C@H](COCc2ccccc2)N1 | i | nt | i | nt | nt
Cc1ccc(Nc2ncc(C(=O)NCCCN3CCN(C)CC3)c3ccccc23)cc1Cl | i | ? | ? | 0% | 23µM*
COc1ccc(-c2noc(CSc3nnc(-c4ccc(Cl)cc4)n3C)n2)cc1OC | i | nt | i | nt | nt
COc1ccc(OC(=O)N2CCOCC2)cc1 | i | -8% | i | ? | 1%
Cc1ccc(-n2ncc3c(=O)n(CC(=O)N(C(C)C)C(C)C)cnc32)cc1 | i | -4% | i | 2% | -6%
O=C(NN=C1c2ccccc2-c2ccccc21)c1ccccn1 | i | ? | 5.2µM* | 4% | 6%
CCC1CC(C(=O)O)CC(=O)N1 (stereo not drawn) | i | nt | i | nt | nt
CC1CCN(CC(=O)n2c3c(c4ccccc42)CCCC3)CC1 | i | -2% | i | 7% | 3%
COc1cc2nc(SCc3ccc(Cl)cc3)n3nc(CCn4nc(C)cc4C)nc3c2cc1OC | i | nt | ? | nt | nt
Cc1[nH]c2ccccc2c1N=Nc1c(C)n(C)n(-c2ccccc2)c1=O | i | -2% | i | 13µM* | 0%
SMILES | KB-3-1 cytotox | SW480 rerep | KB-V1 MDR tox | ELG1 DNA repair | MCF10A rerep
COc1cccc(/C=N/N2CCN(c3ccccc3OC)CC2)c1 | i | -17% | 12µM* | ? | -2%
COc1ccc(CCC(C)NC(=O)Cc2ccc(OC)c(OC)c2)c(OC)c1 (stereo not drawn) | i | 8% | i | 18µM* | 2%
COc1ccccc1-c1nc(C#N)c(N2CCCCCC2)o1 | i | -14% | ? | -29% | ?
COCCNC(=O)c1onc(CCl)c1C(=O)OC | i | ? | i | 6% | 8%
COc1cccc(COC(=O)CCNC(=O)c2ccc(Cl)cc2)c1OC | i | -2% | i | 29% | 4%
COc1ccc(N2CCN(C(=O)C3CCN(C(=O)c4ccc([N+](=O)[O-])cc4)CC3)CC2)cc1 | i | -10% | i | -10% | 11%
CCOC(=O)C1=C(C)NC(C)=C(C(=O)OC)C1c1cccc([N+](=O)[O-])c1 (stereo not drawn) | i | 11% | i | -22% | 16%
COc1ccc(CCn2c(C)nc3ccccc3c2=O)cc1OC | i | -3% | ? | ? | 2%
C[C@H](CO)N1C[C@H](C)[C@@H](CN(C)Cc2ccc3c(c2)OCO3)Oc2cc(Br)ccc2S1(=O)=O | i | nt | i | nt | nt
COc1ccc(S(=O)(=O)Nc2cccc(-c3ccc4nncn4n3)c2)cc1 | 5.8µM* | 3.5µM* | ? | -13% | 5.8µM*
Cc1cc(OCC(=O)OCC(=O)N2CC(C)CC(C)C2)ccc1Cl (stereo not drawn) | i | -11% | ? | 7% | -8%
C=CC[C@]12CC=CC(=O)[C@@]1(O)O[C@H](c1ccc(OC)c(OC)c1)[C@H]2C | ? | ? | ? | nt | 6.5µM*
CCOc1cnn(-c2ccccc2)c(=O)c1Cl | i | 6% | i | ? | 26µM*
O=C(Cc1ccccc1F)Nc1nc(-c2ccc(F)c(F)c2)cs1 | ? | ? | ? | -4% | 16µM*
CN(C)c1ccc(-c2nn3c(-c4cccnc4)nnc3s2)cc1 | i | 4% | ? | 0% | -10%
CCOc1ccc(NC(=O)CSc2ncc3c(n2)-c2ccc(Cl)cc2N(Cc2ccccc2)S3(=O)=O)cc1 | i | nt | i | nt | nt
C#C[C@]1(O)CCC2C3CCC4=CC(=O)CCC4C3CC[C@@]21C (stereo partly drawn) | nt | 3% | nt | nt | -6%
O=C1CSC(=S)N1/N=C/c1ccc(O)c(O)c1O | i | ? | i | 23µM* | 1%
COCCn1c(=O)[nH]c2cc(C(=O)NCCN3CCN(c4ccccc4)CC3)ccc2c1=O | i | -5% | i | -25% | 9%
O=C(N/N=C/C=C/c1ccccc1[N+](=O)[O-])c1cccs1 | i | -8% | ? | -11% | ?
CCn1nc(C(=O)OC(C(=O)c2c[nH]c3ccccc23)c2ccccc2)c2ccccc2c1=O (stereo not drawn) | i | 15% | 12µM* | -5% | 2%

Assay outcomes deposited in PubChem BioAssay by National Center for Advancing Translational Sciences (NCATS).
